Results: the supplement of paper PMC9262897, “Low-cost anti-mycobacterial drug discovery using engineered E. coli” (Nature Communications, 2022)
Structures can show the parent of a compound that is named as a salt. ± gives the standard deviation of the averaged measurements.

Assays:
Assay in all cases: growth (OD600 after 10 h); higher = more growth (less inhibition)
[1] = system: E. coli TESEC Alr+ wild-type control; conditions: compound 0.1 mM; raw OD600 reference: median of DMSO wells 0.241, cell-free background 0.041
Procedure: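 TESEC Mtb Alr E. coli, or the Alr+ wild-type control, in 384-well plates with Prestwick library compounds at 0.1 mM and 1% DMSO, across arabinose induction levels of 1E3 to 1E7 nM. Growth is read as OD600 after 10 h at 37 °C in triplicate biological replicates.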

E. coli TESEC Mtb Asd = conditions: compound 0.1 mM
Procedure: (§1)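 TESEC E. coli strains in which the native enzyme is deleted and replaced by arabinose-inducible Mtb Asd, DapB, CysH or TrpD, each grown in its selective medium. Strains were screened against the Prestwick library at 0.1 mM and 1% DMSO in 384-well format at low and high arabinose induction. Growth is read as OD600 after 10 h in triplicate.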

E. coli TESEC Mtb DapB = conditions: compound 0.1 mM
Procedure: as §1

[2] = system: E. coli TESEC Alr+ wild-type control; conditions: compound 0.1 mM; raw OD600 reference: median of DMSO wells 0.49, cell-free background 0.052
Procedure: (§2)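 TESEC Mtb Alr E. coli (ΔaraC ΔtolC ΔentC Δalr ΔdadX, arabinose-inducible Mtb Alr) or the Alr+ wild-type control strain, grown in defined M9-fructose medium without D-alanine in 96-well plates with Prestwick library compounds at 0.1 mM and 1% DMSO. Low Alr induction is 0.1 µM arabinose and high induction is 10 mM arabinose.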

E. coli TESEC Mtb Alr = conditions: compound 0.1 mM
Procedure: as §2

[3] = arabinose induction (level): High, raw OD600 reference: median of DMSO wells 0.331, cell-free background 0.041
[4] = arabinose induction (level): Low, raw OD600 reference: median of DMSO wells 0.417, cell-free background 0.041
[5] = arabinose induction (level): High, raw OD600 reference: median of DMSO wells […], cell-free background 0.041
[6] = arabinose induction (level): Low, raw OD600 reference: median of DMSO wells 0.227, cell-free background 0.041
[7] = arabinose 100 nM, raw OD600 reference: median of DMSO wells 0.413, cell-free background 0.052
[8] = arabinose 10000000 nM, raw OD600 reference: median of DMSO wells […], cell-free background 0.052

SMILES | growth [1] | growth (E. coli TESEC Mtb Asd; [3]) | growth (E. coli TESEC Mtb Asd; [4]) | growth (E. coli TESEC Mtb DapB; [5]) | growth (E. coli TESEC Mtb DapB; [6]) | growth [2] | growth (E. coli TESEC Mtb Alr; [7]) | growth (E. coli TESEC Mtb Alr; [8])
CC(N/C(=N\C#N)Nc1ccncc1)C(C)(C)C (stereo unspecified) [Pinacidil] | 0.223 ± 0.015 | 0.369 ± 0.037 | 0.412 ± 0.03 | 0.19 ± 0.012 | 0.232 ± 0.022 | 0.446 ± 0.031 | 0.405 ± 0.012 | 0.359 ± 0.036
CN1CCN2c3ncccc3Cc3ccccc3C2C1 (stereo unspecified) [Mirtazapine] | 0.217 ± 0.0068 | 0.261 ± 0.11 | 0.29 ± 0.013 | 0.212 ± 0.0063 | 0.249 ± 0.019 | 0.468 ± 0.035 | 0.414 ± 0.014 | 0.336 ± 0.014
N#CC(c1ccc(Cl)cc1)c1c(Cl)cc(-n2ncc(=O)[nH]c2=O)cc1Cl (stereo unspecified) [Diclazuril] | 0.0414 ± 0.00047 | 0.048 ± 0.0019 | 0.0482 ± 0.002 | 0.0518 ± 0.0015 | 0.0496 ± 0.0011 | 0.156 ± 0.17 | 0.0632 ± 0.00095 | 0.0529 ± 0.00089
CCN1CCC[C@H]1CNC(=O)c1c(OC)ccc(Br)c1OC [Remoxipride Hydrochloride] | 0.256 ± 0.007 | 0.288 ± 0.032 | 0.445 ± 0.015 | 0.195 ± 0.0092 | 0.218 ± 0.039 | 0.588 ± 0.039 | 0.416 ± 0.017 | 0.338 ± 0.039
C[C@H]1O[C@@H](O[C@H]2[C@@H](O)C[C@H](O[C@H]3[C@@H](O)C[C@H](O[C@H]4CC[C@@]5(C)[C@H](CC[C@@H]6[C@@H]5C[C@@H](O)[C@]5(C)[C@@H](C7=CC(=O)OC7)CC[C@]65O)C4)O[C@@H]3C)O[C@@H]2C)C[C@H](O)[C@@H]1O [Digoxin] | 0.232 ± 0.0079 | 0.28 ± 0.057 | 0.413 ± 0.046 | 0.196 ± 0.016 | 0.236 ± 0.045 | 0.617 ± 0.038 | 0.414 ± 0.0055 | 0.329 ± 0.044
CC[N+](C)(CC)CCOC(=O)C1c2ccccc2Oc2ccccc21 [Methantheline bromide] | 0.192 ± 0.0029 | 0.223 ± 0.043 | 0.344 ± 0.044 | 0.173 ± 0.018 | 0.222 ± 0.018 | 0.592 ± 0.017 | 0.4172 ± 0.0035 | 0.336 ± 0.013
NC(=O)c1cccnc1 [Nicotinamide] | 0.2773 ± 0.0019 | 0.447 ± 0.0077 | 0.45 ± 0.033 | 0.214 ± 0.01 | 0.258 ± 0.043 | 0.509 ± 0.11 | 0.43 ± 0.024 | 0.453 ± 0.0089
CCOc1ccccc1OC(c1ccccc1)C1CNCCO1 (stereo unspecified) [Reboxetine mesylate] | 0.203 ± 0.0099 | 0.249 ± 0.038 | 0.296 ± 0.061 | 0.15 ± 0.0036 | 0.183 ± 0.021 | 0.542 ± 0.061 | 0.402 ± 0.015 | 0.336 ± 0.022
CCC1(C)CC(=O)NC1=O (stereo unspecified) [Ethosuximide] | 0.2481 ± 0.002 | 0.38 ± 0.03 | 0.417 ± 0.026 | 0.1866 ± 0.0016 | 0.245 ± 0.052 | 0.436 ± 0.043 | 0.4152 ± 0.0041 | 0.368 ± 0.019
CCN(CCCc1ccccc1)CCCc1ccccc1 [Alverine citrate salt] | 0.205 ± 0.011 | 0.211 ± 0.032 | 0.4 ± 0.074 | 0.153 ± 0.0058 | 0.205 ± 0.054 | 0.48 ± 0.026 | 0.418 ± 0.0047 | 0.328 ± 0.0065
O=C1CN2Cc3c(ccc(Cl)c3Cl)N=C2N1 [Anagrelide] | 0.216 ± 0.0042 | 0.27 ± 0.06 | 0.423 ± 0.043 | – | – | 0.536 ± 0.019 | 0.413 ± 0.011 | 0.368 ± 0.065
COc1cc2c(cc1OC)C(=O)C(CC1CCN(Cc3ccccc3)CC1)C2 (stereo unspecified) [Donepezil hydrochloride] | 0.168 ± 0.0034 | 0.234 ± 0.039 | 0.4033 ± 0.0016 | 0.167 ± 0.021 | 0.199 ± 0.039 | – | 0.404 ± 0.011 | 0.325 ± 0.0069
CC(=O)OCC(=O)[C@@]12N=C(C)O[C@@H]1C[C@H]1[C@@H]3CCC4=CC(=O)C=C[C@]4(C)[C@H]3[C@@H](O)C[C@@]12C [Deflazacort] | 0.151 ± 0.011 | 0.323 ± 0.083 | 0.396 ± 0.032 | 0.186 ± 0.0061 | 0.23 ± 0.013 | – | 0.394 ± 0.0082 | 0.347 ± 0.0046
CC(=O)c1ccc(S(=O)(=O)NC(=O)NC2CCCCC2)cc1 [Acetohexamide] | 0.253 ± 0.0047 | 0.268 ± 0.082 | 0.455 ± 0.029 | 0.19 ± 0.0083 | 0.232 ± 0.024 | – | 0.405 ± 0.0044 | 0.316 ± 0.0099
Cc1cccc(C)c1NC(=O)CN1CCN(CCCC(c2ccc(F)cc2)c2ccc(F)cc2)CC1 [Lidoflazine] | 0.239 ± 0.0079 | 0.333 ± 0.059 | 0.361 ± 0.11 | – | – | 0.563 ± 0.013 | 0.4122 ± 0.0027 | 0.379 ± 0.012
C#Cc1cccc(Nc2ncnc3cc(OCCOC)c(OCCOC)cc23)c1 [Erlotinib] | 0.193 ± 0.0065 | 0.349 ± 0.093 | 0.303 ± 0.066 | – | – | 0.436 ± 0.03 | 0.411 ± 0.005 | 0.35 ± 0.012
CC(=O)Nc1ccc(O)cc1 [Acetaminophen] | 0.251 ± 0.0034 | 0.473 ± 0.034 | 0.455 ± 0.0071 | 0.215 ± 0.018 | 0.251 ± 0.027 | – | 0.407 ± 0.015 | 0.335 ± 0.011
CC(=O)CC(c1ccccc1)c1c(O)c2ccccc2oc1=O (stereo unspecified) [Warfarin] | 0.251 ± 0.012 | 0.351 ± 0.065 | 0.391 ± 0.072 | – | – | 0.492 ± 0.081 | 0.39 ± 0.0054 | 0.342 ± 0.012
COc1ccc(C(Cl)=C(c2ccc(OC)cc2)c2ccc(OC)cc2)cc1 [Chlorotrianisene] | 0.242 ± 0.0055 | 0.281 ± 0.037 | 0.264 ± 0.019 | 0.232 ± 0.016 | 0.267 ± 0.0015 | 0.469 ± 0.025 | 0.443 ± 0.02 | 0.407 ± 0.019
Cc1c(Cl)cccc1Nc1ncccc1C(=O)O [Clonixin Lysinate] | 0.181 ± 0.0096 | 0.19 ± 0.011 | 0.17 ± 0.0079 | 0.175 ± 0.019 | 0.207 ± 0.035 | 0.334 ± 0.0083 | 0.283 ± 0.023 | 0.173 ± 0.026
O=C1CN(/N=C/c2ccc([N+](=O)[O-])o2)C(=O)N1 [Nitrofurantoin] | 0.0453 ± 0.00076 | 0.196 ± 0.034 | 0.341 ± 0.038 | 0.172 ± 0.009 | 0.218 ± 0.034 | 0.053 ± 0.00026 | 0.0546 ± 0.0087 | 0.055 ± 0.0017
CN(C)CCCN1c2ccccc2CCc2ccccc21 [Imipramine hydrochloride] | 0.189 ± 0.019 | 0.164 ± 0.026 | 0.363 ± 0.063 | 0.194 ± 0.016 | 0.243 ± 0.071 | 0.452 ± 0.015 | 0.408 ± 0.0092 | 0.21 ± 0.11
CN1CCN2c3ccccc3Cc3ccccc3C2C1 (stereo unspecified) [Mianserine hydrochloride] | 0.179 ± 0.0089 | 0.222 ± 0.042 | 0.303 ± 0.04 | – | – | – | 0.424 ± 0.0035 | 0.318 ± 0.015
O=C1OC(CN2CCOCC2)CN1/N=C/c1ccc([N+](=O)[O-])o1 (stereo unspecified) [Furaltadone hydrochloride] | 0.04157 ± 0.00012 | 0.0534 ± 0.0031 | 0.0559 ± 0.0011 | 0.0577 ± 0.0081 | 0.0529 ± 0.00068 | – | 0.0601 ± 0.0022 | 0.0562 ± 0.0033
